# Assay results as given in article PMC11006913.
# Changes are numbered by the printed parent chain.
# Experiments:
# Test in all cases: PBM; 200 nM protein, PBS
# Conditions in all cases: dsDNA, one strand shown
# SIX6 [1] = target: T1, SIX6 (Homo sapiens, UniProt O95475 114-200, L167I)
# T1 sequence: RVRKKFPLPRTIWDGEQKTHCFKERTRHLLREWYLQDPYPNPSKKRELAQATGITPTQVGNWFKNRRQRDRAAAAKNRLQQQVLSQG
# SIX6 [2] = target: T2, SIX6 (Homo sapiens, UniProt O95475 114-200, L143V)
# T2 sequence: T1 sequence with L30V, I54L
# SIX6 [3] = target: T3, SIX6 (Homo sapiens, UniProt O95475 114-200, H141N)
# T3 sequence: T1 sequence with H28N, I54L
# SIX6 [4] = target: T4, SIX6 (Homo sapiens, UniProt O95475 114-200, T165P)
# T4 sequence: T1 sequence with T52P, I54L
# SIX6 [5] = target: T5, SIX6 (Homo sapiens, UniProt O95475 114-200, L167M)
# T5 sequence: T1 sequence with I54M
# SIX6 [6] = target: T6, SIX6 (Homo sapiens, UniProt O95475 114-200, L143M)
# T6 sequence: T1 sequence with L30M, I54L
# SIX6 [7] = target: T7, SIX6 (Homo sapiens, UniProt O95475 114-200, L143I)
# T7 sequence: T1 sequence with L30I, I54L
# SIX6 [8] = target: T8, SIX6 (Homo sapiens, UniProt O95475 114-200, T165G)
# T8 sequence: T1 sequence with T52G, I54L
# SIX6 [9] = target: T9, SIX6 (Homo sapiens, UniProt O95475 114-200, T139Q)
# T9 sequence: T1 sequence with T26Q, I54L
# SIX6 [10] = target: T10, SIX6 (Homo sapiens, UniProt O95475 114-200, T165A)
# T10 sequence: T1 sequence with T52A, I54L
# SIX6 [11] = target: T11, SIX6 (Homo sapiens, UniProt O95475 114-200, L167V)
# T11 sequence: T1 sequence with I54V
# SIX6 [12] = target: T12, SIX6 (Homo sapiens, UniProt O95475 114-200)
# T12 sequence: T1 sequence with I54L
# SIX6 [13] = target: T13, SIX6 (Homo sapiens, UniProt O95475 114-200, T165I)
# T13 sequence: T1 sequence with T52I, I54L
# NKX3-2 [14] = target: NKX3-2 (Homo sapiens, UniProt P78367 192-278, P234S)
# NKX3-2 (Homo sapiens, UniProt P78367 192-278, P234S), sequence (P78367 192-278 P234S): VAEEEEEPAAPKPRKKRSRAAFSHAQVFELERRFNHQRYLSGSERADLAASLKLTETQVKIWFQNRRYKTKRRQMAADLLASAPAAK
# NKX3-2 [15] = target: NKX3-2 (Homo sapiens, UniProt P78367 192-278)
# NKX3-2 (Homo sapiens, UniProt P78367 192-278), sequence (P78367 192-278): as the sequence (P78367 192-278 P234S) above, with S43P counted along it
Sequence,binding signal (SIX6 [1]),binding signal (SIX6 [2]),binding signal (SIX6 [3]),binding signal (SIX6 [4]),binding signal (SIX6 [5]),binding signal (SIX6 [6]),binding signal (SIX6 [7]),binding signal (SIX6 [8]),binding signal (SIX6 [9]),binding signal (SIX6 [10]),binding signal (SIX6 [11]),binding signal (SIX6 [12]),binding signal (SIX6 [13]),binding signal (NKX3-2 [14]),binding signal (NKX3-2 [15])
GGATATCC,"11 upbm affinity estimate (log intensity, higher = more binding, comparable within an allelic series)","10.2 upbm affinity estimate (log intensity, higher = more binding, comparable within an allelic series)","10.9 upbm affinity estimate (log intensity, higher = more binding, comparable within an allelic series)","9.51 upbm affinity estimate (log intensity, higher = more binding, comparable within an allelic series)","10.6 upbm affinity estimate (log intensity, higher = more binding, comparable within an allelic series)","10.9 upbm affinity estimate (log intensity, higher = more binding, comparable within an allelic series)","10.2 upbm affinity estimate (log intensity, higher = more binding, comparable within an allelic series)","11 upbm affinity estimate (log intensity, higher = more binding, comparable within an allelic series)","11 upbm affinity estimate (log intensity, higher = more binding, comparable within an allelic series)","10.8 upbm affinity estimate (log intensity, higher = more binding, comparable within an allelic series)","10.9 upbm affinity estimate (log intensity, higher = more binding, comparable within an allelic series)","11 upbm affinity estimate (log intensity, higher = more binding, comparable within an allelic series)","10.9 upbm affinity estimate (log intensity, higher = more binding, comparable within an allelic series)",–,–
CTGATACC,"11.3 upbm affinity estimate (log intensity, higher = more binding, comparable within an allelic series)","10.4 upbm affinity estimate (log intensity, higher = more binding, comparable within an allelic series)","11.3 upbm affinity estimate (log intensity, higher = more binding, comparable within an allelic series)","9.63 upbm affinity estimate (log intensity, higher = more binding, comparable within an allelic series)","10.6 upbm affinity estimate (log intensity, higher = more binding, comparable within an allelic series)","11 upbm affinity estimate (log intensity, higher = more binding, comparable within an allelic series)","10.4 upbm affinity estimate (log intensity, higher = more binding, comparable within an allelic series)","11.4 upbm affinity estimate (log intensity, higher = more binding, comparable within an allelic series)","11.4 upbm affinity estimate (log intensity, higher = more binding, comparable within an allelic series)","11.4 upbm affinity estimate (log intensity, higher = more binding, comparable within an allelic series)","11 upbm affinity estimate (log intensity, higher = more binding, comparable within an allelic series)","11.1 upbm affinity estimate (log intensity, higher = more binding, comparable within an allelic series)","11.1 upbm affinity estimate (log intensity, higher = more binding, comparable within an allelic series)",–,–
GATACCCC,"11.5 upbm affinity estimate (log intensity, higher = more binding, comparable within an allelic series)","10.4 upbm affinity estimate (log intensity, higher = more binding, comparable within an allelic series)","11.5 upbm affinity estimate (log intensity, higher = more binding, comparable within an allelic series)","9.41 upbm affinity estimate (log intensity, higher = more binding, comparable within an allelic series)","11 upbm affinity estimate (log intensity, higher = more binding, comparable within an allelic series)","11.2 upbm affinity estimate (log intensity, higher = more binding, comparable within an allelic series)","10.5 upbm affinity estimate (log intensity, higher = more binding, comparable within an allelic series)","11.6 upbm affinity estimate (log intensity, higher = more binding, comparable within an allelic series)","11.4 upbm affinity estimate (log intensity, higher = more binding, comparable within an allelic series)","11.3 upbm affinity estimate (log intensity, higher = more binding, comparable within an allelic series)","11.2 upbm affinity estimate (log intensity, higher = more binding, comparable within an allelic series)","11.3 upbm affinity estimate (log intensity, higher = more binding, comparable within an allelic series)","11.2 upbm affinity estimate (log intensity, higher = more binding, comparable within an allelic series)",–,–
CGCAGAGC,"8.98 upbm affinity estimate (log intensity, higher = more binding, comparable within an allelic series)","8.91 upbm affinity estimate (log intensity, higher = more binding, comparable within an allelic series)","8.85 upbm affinity estimate (log intensity, higher = more binding, comparable within an allelic series)","9 upbm affinity estimate (log intensity, higher = more binding, comparable within an allelic series)","8.82 upbm affinity estimate (log intensity, higher = more binding, comparable within an allelic series)","8.9 upbm affinity estimate (log intensity, higher = more binding, comparable within an allelic series)","8.9 upbm affinity estimate (log intensity, higher = more binding, comparable within an allelic series)","8.85 upbm affinity estimate (log intensity, higher = more binding, comparable within an allelic series)","8.88 upbm affinity estimate (log intensity, higher = more binding, comparable within an allelic series)","8.97 upbm affinity estimate (log intensity, higher = more binding, comparable within an allelic series)","9.02 upbm affinity estimate (log intensity, higher = more binding, comparable within an allelic series)","8.83 upbm affinity estimate (log intensity, higher = more binding, comparable within an allelic series)","8.83 upbm affinity estimate (log intensity, higher = more binding, comparable within an allelic series)","10.6 upbm affinity estimate (log intensity, higher = more binding, comparable within an allelic series)","10.6 upbm affinity estimate (log intensity, higher = more binding, comparable within an allelic series)"
AGTGATAC,"11.6 upbm affinity estimate (log intensity, higher = more binding, comparable within an allelic series)","10.5 upbm affinity estimate (log intensity, higher = more binding, comparable within an allelic series)","11.5 upbm affinity estimate (log intensity, higher = more binding, comparable within an allelic series)","9.81 upbm affinity estimate (log intensity, higher = more binding, comparable within an allelic series)","10.9 upbm affinity estimate (log intensity, higher = more binding, comparable within an allelic series)","11.2 upbm affinity estimate (log intensity, higher = more binding, comparable within an allelic series)","10.5 upbm affinity estimate (log intensity, higher = more binding, comparable within an allelic series)","11.6 upbm affinity estimate (log intensity, higher = more binding, comparable within an allelic series)","11.5 upbm affinity estimate (log intensity, higher = more binding, comparable within an allelic series)","11.5 upbm affinity estimate (log intensity, higher = more binding, comparable within an allelic series)","11.4 upbm affinity estimate (log intensity, higher = more binding, comparable within an allelic series)","11.2 upbm affinity estimate (log intensity, higher = more binding, comparable within an allelic series)","11.4 upbm affinity estimate (log intensity, higher = more binding, comparable within an allelic series)",–,–
CGTATCAC,"11.2 upbm affinity estimate (log intensity, higher = more binding, comparable within an allelic series)","10.3 upbm affinity estimate (log intensity, higher = more binding, comparable within an allelic series)","11.3 upbm affinity estimate (log intensity, higher = more binding, comparable within an allelic series)","9.61 upbm affinity estimate (log intensity, higher = more binding, comparable within an allelic series)","10.6 upbm affinity estimate (log intensity, higher = more binding, comparable within an allelic series)","11 upbm affinity estimate (log intensity, higher = more binding, comparable within an allelic series)","10.4 upbm affinity estimate (log intensity, higher = more binding, comparable within an allelic series)","11.3 upbm affinity estimate (log intensity, higher = more binding, comparable within an allelic series)","11.3 upbm affinity estimate (log intensity, higher = more binding, comparable within an allelic series)","11.2 upbm affinity estimate (log intensity, higher = more binding, comparable within an allelic series)","11 upbm affinity estimate (log intensity, higher = more binding, comparable within an allelic series)","11 upbm affinity estimate (log intensity, higher = more binding, comparable within an allelic series)","11.1 upbm affinity estimate (log intensity, higher = more binding, comparable within an allelic series)",–,–
CTTGATAC,"11.2 upbm affinity estimate (log intensity, higher = more binding, comparable within an allelic series)",–,"11.1 upbm affinity estimate (log intensity, higher = more binding, comparable within an allelic series)",–,–,–,–,"11.2 upbm affinity estimate (log intensity, higher = more binding, comparable within an allelic series)",–,"11.1 upbm affinity estimate (log intensity, higher = more binding, comparable within an allelic series)","10.9 upbm affinity estimate (log intensity, higher = more binding, comparable within an allelic series)",–,–,–,–
GATCCAAA,"10.4 upbm affinity estimate (log intensity, higher = more binding, comparable within an allelic series)",–,"10.2 upbm affinity estimate (log intensity, higher = more binding, comparable within an allelic series)","9.67 upbm affinity estimate (log intensity, higher = more binding, comparable within an allelic series)","10 upbm affinity estimate (log intensity, higher = more binding, comparable within an allelic series)","10.4 upbm affinity estimate (log intensity, higher = more binding, comparable within an allelic series)",–,"10.2 upbm affinity estimate (log intensity, higher = more binding, comparable within an allelic series)","10.5 upbm affinity estimate (log intensity, higher = more binding, comparable within an allelic series)","10.2 upbm affinity estimate (log intensity, higher = more binding, comparable within an allelic series)","10.1 upbm affinity estimate (log intensity, higher = more binding, comparable within an allelic series)","10.3 upbm affinity estimate (log intensity, higher = more binding, comparable within an allelic series)","10.2 upbm affinity estimate (log intensity, higher = more binding, comparable within an allelic series)",–,–
TGACACCA,"10.3 upbm affinity estimate (log intensity, higher = more binding, comparable within an allelic series)",–,–,–,"9.84 upbm affinity estimate (log intensity, higher = more binding, comparable within an allelic series)",–,–,"11.2 upbm affinity estimate (log intensity, higher = more binding, comparable within an allelic series)",–,"11.1 upbm affinity estimate (log intensity, higher = more binding, comparable within an allelic series)",–,–,–,–,–
ATACAGAT,"10.7 upbm affinity estimate (log intensity, higher = more binding, comparable within an allelic series)",–,"10.6 upbm affinity estimate (log intensity, higher = more binding, comparable within an allelic series)","10 upbm affinity estimate (log intensity, higher = more binding, comparable within an allelic series)","10.5 upbm affinity estimate (log intensity, higher = more binding, comparable within an allelic series)","10.7 upbm affinity estimate (log intensity, higher = more binding, comparable within an allelic series)","10.3 upbm affinity estimate (log intensity, higher = more binding, comparable within an allelic series)","10.7 upbm affinity estimate (log intensity, higher = more binding, comparable within an allelic series)","10.8 upbm affinity estimate (log intensity, higher = more binding, comparable within an allelic series)","10.5 upbm affinity estimate (log intensity, higher = more binding, comparable within an allelic series)","10.5 upbm affinity estimate (log intensity, higher = more binding, comparable within an allelic series)","10.6 upbm affinity estimate (log intensity, higher = more binding, comparable within an allelic series)","10.5 upbm affinity estimate (log intensity, higher = more binding, comparable within an allelic series)",–,–
AAGTATCT,"10.5 upbm affinity estimate (log intensity, higher = more binding, comparable within an allelic series)",–,"10.4 upbm affinity estimate (log intensity, higher = more binding, comparable within an allelic series)",–,"10.2 upbm affinity estimate (log intensity, higher = more binding, comparable within an allelic series)","10.4 upbm affinity estimate (log intensity, higher = more binding, comparable within an allelic series)","9.98 upbm affinity estimate (log intensity, higher = more binding, comparable within an allelic series)","10.4 upbm affinity estimate (log intensity, higher = more binding, comparable within an allelic series)","10.6 upbm affinity estimate (log intensity, higher = more binding, comparable within an allelic series)","10.4 upbm affinity estimate (log intensity, higher = more binding, comparable within an allelic series)","10.3 upbm affinity estimate (log intensity, higher = more binding, comparable within an allelic series)","10.3 upbm affinity estimate (log intensity, higher = more binding, comparable within an allelic series)","10.3 upbm affinity estimate (log intensity, higher = more binding, comparable within an allelic series)",–,–
